Data as given in PubChem BioAssay (NCI).
Compounds without any hit were thinned out: in the full panel of roughly 83,000, 20% have a hit.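 Plates (96-well) were seeded with cells, treated with compound at one concentration, and incubated for 48 hours before percent growth was determined.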 Values without a mark were called inactive. Activity calls are given as the source filed them. The calls were made as follows: active = growth percent below 10; inactive = the rest.

Columns and labels:
Assay in all cases: NCI-60 one-dose screen, 48 h (100 = growth as untreated, 0 = no growth, -100 = all killed)
Conditions in all cases: 10 µM unless noted
NCI-H23 lung = system: NCI-H23 lung
NCI-H226 lung = system: NCI-H226 lung
NCI-H322M lung = system: NCI-H322M lung
HOP-62 NSCLC = system: HOP-62 NSCLC
NCI-H460 lung = system: NCI-H460 lung
HOP-92 NSCLC = system: HOP-92 NSCLC
NCI-H522 lung = system: NCI-H522 lung
A549/ATCC NSCLC = system: A549/ATCC NSCLC
786-0 renal = system: 786-0 renal
COLO 205 colon = system: COLO 205 colon

| Structure (SMILES) | growth (NCI-H23 lung) | growth (NCI-H226 lung) | growth (NCI-H322M lung) | growth (HOP-62 NSCLC) | growth (NCI-H460 lung) | growth (HOP-92 NSCLC) | growth (NCI-H522 lung) | growth (A549/ATCC NSCLC) | growth (786-0 renal) | growth (COLO 205 colon) |
| --- | --- | --- | --- | --- | --- | --- | --- | --- | --- | --- |
| CCOC(=O)C1=C(C)NC(C)=C(C(=O)OCc2ccccc2)C1c1cccc(C#N)c1 (stereo not given) | 62.5% | 58.4% | 69% | 45.6% | 22.1% | 50.5% | 9.38% (active) | 34.1% | 36.2% | 34.5% |
| COc1cc(C(=O)c2cc(C(C)=O)c3cccc(C)n23)cc(OC)c1OC | 59.7% | 51.6% | 69.2% | 36.7% | 16.1% | 33.5% | 19.3% | 50.2% | 47.1% | 11% |
| O=C1Nc2ccc(F)cc2/C1=C\C(=O)c1ccc(NS(=O)(=O)c2ccccc2)cc1 | 84.3% | 95.6% | 93.8% | 103% | 101% | 82.7% | 70.2% | 97.4% | 98.6% | 113% |
| CCN(CC)S(=O)(=O)c1ccc(-c2nc(C(Cl)Cl)nc3cc(C)nn23)cc1 | 14.6% | 69.7% | 57.1% | 5.6% (active) | 8.65% (active) | -5.03% (active) | 56% | 0.55% (active) | 92.5% | -18.7% (active) |
| CC(=C(c1ccc(OCCN2CCCC2)cc1)c1ccc(OCCN2CCCC2)cc1)c1ccc(Cl)cc1 | 60.7% | 80% | 15.6% | -68.7% (active) | -52.2% (active) | -1.74% (active) | -48.5% (active) | -61.8% (active) | -85.9% (active) | -74.4% (active) |
| Cn1cc(-c2cc3ncnc(Nc4ccc(CC(=O)Nc5nc(C(C)(C)C)cs5)cc4)c3s2)cn1 | 47.5% | 32.9% | 43.8% | 93.1% | 54.3% | 85% | 36.9% | 46.4% | 34.4% | 65.8% |
| Cc1cc(NS(=O)(=O)c2ccc(NC(=O)CSc3nc4ccccc4c(=O)n3-c3ccccc3)cc2)no1 | 92.2% | 93.4% | 83.9% | 98.5% | 108% | 88.6% | 91.9% | 101% | 104% | 106% |
| CNC(=O)c1cc(-c2ccc(NC(=S)Nc3cccc(C(F)(F)F)c3)cc2)nc2cccnc12 | 92.4% | 95.8% | 96.1% | 102% | 99.4% | 85% | 89.7% | 96.9% | 96.7% | 104% |
| COc1cc(/C=C2/C(=O)Nc3ccc(Cl)cc32)ccc1OCc1ccc(Cl)cc1 | 81.2% | 95.7% | 89.3% | 92.1% | 70.5% | 88.3% | 87.9% | 84.9% | 100% | 93.4% |
| Nc1nc(=O)n([C@H]2C[C@H](O)[C@@H](CO)O2)cc1C=O | 112% | 111% | 110% | 95.6% | 103% | 57.7% | 102% | 103% | 102% | 14.5% |
| CN1CCC[C@]2(C)[C@H]3CC[C@@H]4[C@@H]5[C@H]6OC[C@@]5(CCC6(C)C)CC[C@@]4(C)[C@]3(C)CC[C@H]2C1(C)C | 91% | 93.2% | 87.8% | 94.2% | 1.69% (active) | 50.6% | 96.3% | 71.7% | 84.4% | -8.01% (active) |
| O=c1oc2ccc(-c3ccc(F)cc3F)cc2c(=O)n1-c1ccc(Br)cc1F | 60% | 77.8% | 71.7% | 82.9% | 45.9% | -19.3% (active) | 12.1% | 84.4% | 95.2% | 121% |
| COc1cc(C(=O)c2cc(C(C)=O)c3c(C)cccn23)cc(OC)c1OC | 101% | 89.9% | 98.5% | 99.5% | 102% | 110% | 90.2% | 104% | 91% | 110% |
| CC(=O)OC[C@]12CC[C@@H](C(=O)/C=C/c3cccnc3)[C@@H]1[C@H]1CC[C@@H]3[C@@]4(C)CC[C@H](OC(C)=O)C(C)(C)[C@@H]4CC[C@@]3(C)[C@]1(C)CC2 | 1.02% (active) | -70.5% (active) | 53.5% | 28.1% | 7.8% (active) | -29.1% (active) | -20.3% (active) | 23.1% | 27.2% | -18.6% (active) |
| CC(C)(C)c1cc(NC(=O)Nc2ccc(-c3cn4c5c(sc4n3)CCc3c[nH]cc3-5)cc2)no1 | 13.9% | 33.9% | 47.6% | -28.1% (active) | 4.38% (active) | 23.5% | 32.4% | 28.7% | -29.4% (active) | -17.2% (active) |
| Cc1[nH]c(C(=O)Nc2ccccc2OCc2cccc(C(=O)NC3CCCNC3)c2)c(Cl)c1Cl (stereo not given) | -76.7% (active) | 73.3% | -93.7% (active) | -42.2% (active) | -68.5% (active) | 47.9% | -50.9% (active) | -52.6% (active) | -71.6% (active) | -33.2% (active) |
| COc1ccc(-c2cc(-c3ccc(N4CCOCC4)cc3)n3c(n2)nc2ccccc23)cc1OC | 98% | 85.7% | 94.6% | 94.8% | 86.3% | -4.32% (active) | 87.7% | 82.5% | 84.7% | 108% |
| Fc1cc(F)cc(NNC(=S)c2ccccc2)c1 | 23.1% | 49.7% | 73.4% | 58.4% | 21.9% | -16.7% (active) | 37% | 31% | 53.3% | 108% |
| Nc1ccc(Nc2ncnc3sc4c(c23)CCN(Cc2ccccc2)C4)cc1 | 102% | 91.5% | 101% | 103% | 105% | 92.2% | 91.3% | 100% | 105% | 115% |
| COc1ccccc1Cn1cc(C#N)c(N)c1C(=O)c1ccc(Br)cc1 | 91.8% | 89.5% | 94.6% | 104% | 96.4% | 100% | 89.5% | 101% | 102% | 113% |
| NNc1nnc2nc(Nc3ccccc3)nc(Nc3ccc(S(N)(=O)=O)cc3)n12 | 102% | 105% | 102% | 111% | 101% | 119% | 101% | 105% | 110% | 105% |
| O=C1[C@@H]2Cc3c([nH]c4ccccc34)[C@@H](c3ccc(Cl)cc3)N2C(=O)CN1C1CCN(Cc2ccccc2)CC1 | 72.4% | 72.5% | 87.2% | 61% | 20% | 11.3% | 20.7% | 38.6% | 67% | 46.4% |
| Clc1cccc(/C=N/Nc2nc(N/N=C/c3cccc(Cl)c3)nc(N3CCCCC3)n2)c1 | 97.8% | 82% | 101% | 104% | 96.5% | 108% | 88.3% | 86.3% | 95.2% | 102% |
| Brc1ccc2[nH]cc(-c3nn4cc(-c5nccs5)nc4s3)c2c1 | 31.2% | 50.5% | 51.5% | 12.8% | -45.3% (active) | -28.1% (active) | 67.6% | 4.76% (active) | -74.5% (active) | 11% |
| C=C(C)[C@@H]1CC[C@]2(COCCCNCCCN)CC[C@]3(C)[C@H](CC[C@@H]4[C@@]5(C)CC[C@H](O)C(C)(C)[C@@H]5CC[C@]43C)[C@@H]12 | -64.7% (active) | 4.38% (active) | -90.2% (active) | -51.3% (active) | -77.3% (active) | -76.2% (active) | -54.6% (active) | -48.7% (active) | -81.3% (active) | -65.9% (active) |
| O=C(CCCCCCNC(=O)C(O)(O)C(F)(F)F)Nc1nc2ccccc2s1 | 3.62% (active) | 25.4% | 8.24% (active) | 0.982% (active) | 8.87% (active) | -5.22% (active) | -35.8% (active) | 4.79% (active) | 20.3% | -68.5% (active) |
| Cc1[nH]c(C(=O)Nc2ccc(C(=O)NCC3CCNCC3)cc2OC(C)C)c(Cl)c1Cl | 83% | 83.6% | 92.1% | 86.4% | 34.7% | 65.9% | 90.7% | 65.4% | 79.8% | -13.3% (active) |
